From PubChem
Most compounds without a hit are left out; they make up all but 3% or so of the library.
TRAIL sens C8: caspase-8 TRAIL sensitization. NB7+C8 cells + TRAIL, ATPlite viability luminescence. inhibition (viability loss, TRAIL sensitization), % at 10 µM. hit rate 1% among 360,000;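 active = compounds causing at least 50% loss of cell viability in the single-dose screen, relative to plate controls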
PPC-1+TRAIL kill: compounds killing PPC-1 cancer cells with TRAIL present (potentiator screen, no TRAIL-free arm); PPC-1 cells + TRAIL, ATPLite viability luminescence; cell killing (% activity), % at 4 µM or 5 µM; hit rate 0.41% among 220,000; AID 1443;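 active = cell killing above 50% in the first pass at 4 µM, then a duplicate retest at 5 µM averaging 50% or more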;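 also: plate controls were cells with TRAIL plus DMSO for no effect and medium-only wells lacking cells for full effect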
SENP6 block: inhibitors of human SENP6 protease. Q9GZR1. inhibition, % at 10 µM. hit rate 1.8% among 330,000. Recombinant SENP6 catalytic domain, aminoluciferin luminescence;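 active = inhibition above about 50% at the single tested dose, limit read from the data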;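 also: plate controls were DMSO wells with enzyme for no effect and DMSO wells lacking enzyme for full effect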
Target sequence (Q9GZR1 628-1112 limits assumed): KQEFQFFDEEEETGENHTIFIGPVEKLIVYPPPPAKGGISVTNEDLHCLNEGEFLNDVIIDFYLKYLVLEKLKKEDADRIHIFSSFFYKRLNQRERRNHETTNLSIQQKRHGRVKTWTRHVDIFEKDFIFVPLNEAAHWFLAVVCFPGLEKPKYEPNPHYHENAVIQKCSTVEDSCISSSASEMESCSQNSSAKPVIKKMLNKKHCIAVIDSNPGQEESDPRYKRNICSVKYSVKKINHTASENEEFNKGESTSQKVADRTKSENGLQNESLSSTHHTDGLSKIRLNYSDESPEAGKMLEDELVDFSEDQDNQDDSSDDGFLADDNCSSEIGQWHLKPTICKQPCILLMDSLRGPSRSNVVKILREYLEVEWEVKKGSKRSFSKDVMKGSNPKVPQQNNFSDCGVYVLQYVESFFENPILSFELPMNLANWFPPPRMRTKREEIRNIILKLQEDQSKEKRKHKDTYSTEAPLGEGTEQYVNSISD
SENP8 block-1: inhibitors of human SENP8 protease. recombinant SENP8, Nedd8 substrate fluorescence. Q96LD8. inhibition, % at 20 µM. hit rate 0.64% among 360,000; in the data active = inhibition mostly above about 40%, no sharp cut-off; inactive = mostly below about 27%
SENP7 inh: blocks the human protease SENP7; Q9BQF6; recombinant SENP7, Z-RLRGG-aminoluciferin luminescence, 40 min; inhibition, % at 5 µM; hit rate 1.5% among 330,000;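 active = inhibition above about 50% at the single test dose, limit read from the data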;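 also: plate controls were DMSO with enzyme for no effect and no enzyme buffer wells for full effect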
SENP8 block-2: inhibitors of human SENP8 protease | purified SENP8, Z-RLRGG-aminoluciferin cleavage, luminescence | inhibition, % at 10 µM | AID 2540 | Q96LD8 | hit rate 1.2% among 330,000; in the data active = inhibition above about 50%
SENP8 conf-1: human SENP8 inhibition, confirmed. inhibition, % at 12.5 µM. AID 488912. shares compounds with SENP7 inh. Recombinant SENP8, Z-RLRGG-aminoluciferin luminescence, 60 min. hit rate 40% among 6,200;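 active = mean inhibition across replicates above about 50%, limit read from the data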
SENP6 conf: human SENP6 inhibition, confirmed. hit rate 58% among 6,200. shares compounds with SENP7 inh. inhibition, % at 12.5 µM. recombinant SENP6, Z-RLRGG-aminoluciferin luminescence
SENP7 confirm: human SENP7 inhibition, confirmed | shares compounds with SENP7 inh | recombinant SENP7, Z-RLRGG-aminoluciferin luminescence, 40 min | inhibition, % at 12.5 µM | hit rate 69% among 6,200 | AID 488917
Casp3 SENP sel: inhibits human caspase-3 in SENP selectivity test; purified caspase-3, Z-DEVD-aminoluciferin luminescence, 60 min; AID 488918; shares compounds with SENP7 inh; hit rate 60% among 6,200; inhibition, % at 12.5 µM;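 active = mean inhibition above about 50%, limit read from the data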;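 also: plate controls were enzyme with DMSO for no effect and wells without caspase-3 for full effect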
Target sequence (P42574 28-227 limits assumed): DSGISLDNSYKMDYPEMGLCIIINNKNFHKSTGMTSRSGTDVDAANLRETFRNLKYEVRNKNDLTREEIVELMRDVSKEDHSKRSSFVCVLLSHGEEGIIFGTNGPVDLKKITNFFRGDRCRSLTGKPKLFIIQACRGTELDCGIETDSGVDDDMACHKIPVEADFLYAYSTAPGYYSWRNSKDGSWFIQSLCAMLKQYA
SENP luc ctr: interferes with luciferase luminescence in SENP counter-screen | shares compounds with SENP7 inh | Pre-incubated SENP8/Z-RLRGG-aminoluciferin, luciferase luminescence interference | inhibition, % at 12.5 µM | hit rate 39% among 6,200 | AID 488919;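 active = mean inhibition above about 50% when retested at one dose, limit read from the data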;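 also: plate controls were DMSO wells with completed reaction for no effect and substrate without enzyme for full effect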
SENP8 conf-2: confirmation of human SENP8 protease inhibitors; purified SENP8, Nedd8-AMC/pro-Nedd8 cleavage fluorescence, 30 min; shares compounds with SENP8 block-1; hit rate 15% among 1,400; inhibition, % at 25 µM; in the data active = inhibition mostly above about 39%, no sharp cut-off; inactive = mostly below about 34%
An asterisk follows results filed as active; . = no result shown.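 The calls were made as follows, unless noted: active = mean inhibition above about 50% in the one-dose retest (limit read from the data); inactive = the rest.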

SMILES | TRAIL sens C8 | PPC-1+TRAIL kill | SENP6 block | SENP8 block-1 | SENP7 inh | SENP8 block-2 | SENP8 conf-2 | others
CC12CCC(C(=O)NC3CCCCC3)([C@H](Br)C1=O)C2(C)C (stereo not given in full) | 11.3 | 6.2 | -28.9 | 11.4 | -5.1 | -1.4 | .
Cc1ccc(C)c(Cn2nnc3c(=O)[nH]c(C4CCN(C(=O)c5ccco5)CC4)nc32)c1 | -24.3 | . | -4.3 | -3.4 | 3.4 | 0.8 | .
CC(NC(=O)COC(=O)c1ccc([N+](=O)[O-])s1)c1ccccc1 (stereo not given) | 9.3 | 8.5 | 75.5* | 40.8* | 40.6 | 61.8* | 80.7* | SENP8 conf-1=23.0;SENP6 conf=46.3;SENP7 confirm=2.7;Casp3 SENP sel=-8.7;SENP luc ctr=-6.7
CS(=O)(=O)N(CC(=O)NCC1CCCO1)c1ccc(F)c(Cl)c1 (stereo not given) | -2.1 | 3.0 | -9.3 | 51.2* | -12.3 | -6.3 | 7.2
CCCCNC(=O)c1[nH]c(=O)cnc1-c1ccccc1 | -8.5 | . | . | 8.3 | . | . | .
Nc1ccc(N2CCOCC2)c2nonc12 | 2.6 | 11.2 | 59.6* | 69.3* | 29.5 | 3.9 | 78.4* | SENP8 conf-1=12.8;SENP6 conf=28.5;SENP7 confirm=4.9;Casp3 SENP sel=-2.6;SENP luc ctr=-2.4
Cc1cc(O)c(C(C)C)cc1N=Cc1ccc([N+](=O)[O-])cc1 | -20.3 | . | . | 94.9* | . | . | 10.7
Cc1cc(NS(=O)(=O)c2ccc3c(c2)OCCO3)no1 | -15.0 | 11.7 | -9.7 | 41.8* | 1.1 | -2.8 | 23.2
O=C1Cc2ccccc2C(=O)N1CCc1ccccc1 | -28.5 | 10.1 | 97.2* | 98.0* | 87.4* | 94.9* | 88.3* | SENP8 conf-1=85.9*;SENP6 conf=95.8*;SENP7 confirm=86.4*;Casp3 SENP sel=96.2*;SENP luc ctr=11.6
Cc1oc2cc([N+](=O)[O-])c(O)c([N+](=O)[O-])c2c1C(=O)c1ccc(Cl)cc1 | 5.3 | -19.2 | -8.6 | 42.3* | 1.0 | 1.7 | 21.6
COc1ccc(NC(=S)Nc2ccc3nsnc3c2)cc1 | -5.1 | 18.2 | 95.7* | 52.5* | 88.8* | 95.4* | 71.2* | SENP8 conf-1=2.7;SENP6 conf=89.8*;SENP7 confirm=84.5*;Casp3 SENP sel=22.1;SENP luc ctr=31.9
c1ccc(CCc2nc(-c3ccccn3)no2)cc1 | 3.7 | 27.2 | -6.5 | 11.0 | -3.2 | 0.1 | .
Cc1cccc(N2C(=O)C(Cl)=C(N3CCOCC3)C2=O)c1 | 9.6 | 22.1 | -0.1 | 46.1* | -12.3 | -4.3 | 2.0
CN(C)c1ccc(N/C=C/C(=O)c2ccco2)cc1 | 61.5* | 25.4 | 96.0* | 45.0* | 95.5* | 90.3* | 12.8 | SENP8 conf-1=1.3;SENP6 conf=94.1*;SENP7 confirm=100.6*;Casp3 SENP sel=95.2*;SENP luc ctr=31.1
O=C(COC(=O)c1cc(S(=O)(=O)N2CCc3ccccc3C2)ccc1Cl)NCc1ccco1 | -20.4 | 8.5 | 19.2 | 41.6* | 17.5 | 3.8 | 56.6*
CC1=C(C(=O)N(C(C)C)C(C)C)CC(CC(=O)NCc2ccco2)C(=O)N1Cc1ccc(C(C)(C)C)cc1 (stereo not given) | -5.9 | . | . | 20.3 | . | . | .
COc1ccc(/C=N/NC(=O)c2nn(-c3ccccc3)c(=O)c3c(N)scc23)cc1 | -8.0 | -12.4 | 52.3* | 73.8* | 11.9 | 18.5 | 82.9* | SENP8 conf-1=23.8;SENP6 conf=67.5*;SENP7 confirm=20.9;Casp3 SENP sel=61.2*;SENP luc ctr=2.9
c1cnc2nc(-c3ccc4c(c3)OCO4)cn2c1 | 23.4 | 26.3 | -9.2 | -411.7 | -7.2 | -26.9 | .
CCCCCCCC/C=C\CCCCCCCC(=O)O | 3.1 | 5.7 | 1.6 | 13.1 | 9.2 | 10.7 | .
CC(C)(C)c1ccc(S(=O)(=O)N2CCN(C(=O)C3CCC3)CC2)cc1 | -0.3 | . | -0.4 | 3.0 | -12.7 | 0.7 | .
COc1ccc(OCC(O)CNS(=O)(=O)c2cccs2)cc1 (stereo not given) | 11.0 | . | -39.9 | 3.8 | 5.1 | 1.2 | .
COc1ccc(-c2nc(-c3ccccc3OC)no2)cc1OC | 6.0 | 2.5 | 33.0 | 40.0* | 8.7 | 6.6 | 29.4
Cc1ccc(-n2c(SCC(=O)N(C)C3CCS(=O)(=O)C3)nc3ccccc3c2=O)cc1 (stereo not given) | -0.7 | 36.8 | 4.0 | 0.8 | 1.3 | 1.6 | .
COc1ccc(CCNC(=O)CC2Nc3ccccc3NC2=O)cc1 (stereo not given) | 9.1 | 29.8 | -2.0 | -214.0 | 1.3 | -2.4 | .
Cc1ccccc1C(=O)N1CCN(c2ccc([N+](=O)[O-])c(NCc3ccco3)c2)CC1 | 7.0 | 15.1 | -9.7 | 53.4* | -6.9 | -2.5 | 26.2
SMILES | TRAIL sens C8 | PPC-1+TRAIL kill | SENP6 block | SENP8 block-1 | SENP7 inh | SENP8 block-2 | SENP8 conf-2 | others
COC(=O)c1ccc(N/C=C\C(=O)c2ccc3c(c2)OCO3)cc1 | 19.6 | 29.7 | -6.1 | -406.0 | -8.4 | -4.3 | .
C/C(=N\Nc1ccc(S(N)(=O)=O)cc1[N+](=O)[O-])c1ccc2c(c1)OCO2 | 8.3 | 4.8 | . | 47.4* | . | . | 19.9
COC(=O)c1ccc(NC(=O)C(=O)c2cccn2C)cc1 | 61.7* | 17.9 | 94.6* | 30.1* | 95.4* | 93.1* | 16.2 | SENP8 conf-1=94.5*;SENP6 conf=97.1*;SENP7 confirm=102.3*;Casp3 SENP sel=97.4*;SENP luc ctr=80.1*
C=CCNc1ncnc2c1ncn2[C@H]1CN(CCOC)C[C@@H](CO)O1 | 8.9 | . | . | 5.3 | . | . | .
O=C(NNc1cc(N2CCOCC2)nc(N2CCOCC2)n1)c1ccc([N+](=O)[O-])cc1 | -3.8 | 1.2 | 82.8* | 70.0* | 52.2* | 46.9 | 44.3* | SENP8 conf-1=19.1;SENP6 conf=56.1*;SENP7 confirm=35.1;Casp3 SENP sel=4.4;SENP luc ctr=-1.3
CC1=NN(c2ccc(Cl)cc2)C(=O)C1C(c1ccccc1O)c1c(C)[nH]n(-c2ccc(Cl)cc2)c1=O (stereo not given) | 4.1 | 13.5 | 85.6* | 94.8* | 91.9* | 34.5 | 37.6 | SENP8 conf-1=-8.9;SENP6 conf=22.5;SENP7 confirm=-2.0;Casp3 SENP sel=3.4;SENP luc ctr=3.6
COc1ccc(-c2cc(=O)n(-c3ccc([N+](=O)[O-])cc3)[nH]2)cc1 | -17.8 | -12.8 | 92.0* | 86.9* | 47.8 | 79.3* | 24.5 | SENP8 conf-1=11.1;SENP6 conf=28.9;SENP7 confirm=40.9;Casp3 SENP sel=-3.3;SENP luc ctr=7.8
O=C(c1ccc([N+](=O)[O-])o1)N1CCc2ccccc21 | 0.4 | . | 52.5* | 48.2* | 46.0 | 32.9 | 25.3 | SENP8 conf-1=26.7;SENP6 conf=52.1*;SENP7 confirm=41.0;Casp3 SENP sel=59.3*;SENP luc ctr=17.3
N/C(=N\OC(=O)/C=C/c1ccccc1)c1ccc(Cl)cc1 | 9.9 | 12.7 | -11.6 | 10.6 | 11.1 | -11.9 | .
COc1ccccc1N1C(=O)Cc2ccccc2C1=O | -8.4 | . | 68.6* | 90.5* | 39.8 | 18.5 | 55.3* | SENP8 conf-1=17.5;SENP6 conf=62.8*;SENP7 confirm=31.1;Casp3 SENP sel=14.6;SENP luc ctr=-2.9
